# Laboratory results from PubChem BioAssay AID504652 (National Center for Advancing Translational Sciences (NCATS), 2011).
# Hit rate of the full screen: of about 360,000 compounds, about 11,000 (3.1%) were called active. The full list was thinned out, with actives kept by preference. A number with no mark means an inactive call. Cut-off read from the data, not from the text of the source: active = activity change below about -30%; inactive = the rest. Square brackets hold non-standard residues; d marks the D form. Peptide text beside a SMILES is read from it. * marks the point of attachment. PhAc = O=C(Cc1ccccc1)*
# Target: D(1A) dopamine receptor (Homo sapiens) (UniProt P21728)
# Experiment: Antagonist of Human D 1 Dopamine Receptor: qHTS
# Conditions: HEK293 TREx D1 cells, calcium flux, dopamine EC80; at 10 µM; hits give low values
# Outline: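 Compound effects on dopamine-evoked calcium signalling were measured in tetracycline-induced HEK293 Trex D1 cells. Dopamine at EC80 followed a 180 s compound pre-read, and fluorescence was tracked kinetically for 180 s more.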
# % is set by controls: 0 for no effect and ±100 for the full control effect.
# Sequence of D(1A) dopamine receptor (Homo sapiens) (P21728 whole entry, looked up): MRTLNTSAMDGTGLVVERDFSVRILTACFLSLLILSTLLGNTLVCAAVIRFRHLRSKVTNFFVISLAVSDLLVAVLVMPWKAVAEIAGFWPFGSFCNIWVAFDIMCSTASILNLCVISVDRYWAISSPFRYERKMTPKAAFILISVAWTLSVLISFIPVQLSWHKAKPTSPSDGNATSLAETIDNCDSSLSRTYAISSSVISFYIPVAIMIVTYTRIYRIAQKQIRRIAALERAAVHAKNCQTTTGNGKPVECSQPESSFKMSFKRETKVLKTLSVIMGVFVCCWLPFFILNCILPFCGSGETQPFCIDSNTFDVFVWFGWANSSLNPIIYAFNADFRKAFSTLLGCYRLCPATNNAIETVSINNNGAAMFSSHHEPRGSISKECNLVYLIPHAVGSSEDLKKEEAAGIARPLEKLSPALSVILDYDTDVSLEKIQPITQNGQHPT
row,Structure (SMILES),"activity change, negative = inhibition"
1,C/C(N)=C(/C#N)C(=O)COC(=O)C1=NN(c2ccccc2)C(=O)CC1,-6.72%
2,CC1=C(C(=O)OCC(C)C)C(c2ccc(OCc3ccccc3)cc2)N2C(=O)CCSC2=N1 (centres undefined),4.42%
3,CCc1ccc(NC(=O)c2cc3c(=O)n(Cc4cccnc4)ccc3nc2C)cc1,-4.72%
4,CCOc1cccc(NC(=O)CSc2ncc(-c3ccc(Cl)cc3)[nH]2)c1,-2.12%
5,COc1ccc(Cl)cc1S(=O)(=O)N1CCC(c2ccncc2)CC1,8.07%
6,CCc1ccc(NC(=O)CCS(=O)(=O)c2cc3c(cc2Cl)NC(=O)CO3)cc1,-16.7%
7,C[C@H](NC(=O)c1nc[nH]c1C(=O)N[C@@H](C)C(=O)OC(C)(C)C)C(=O)OC(C)(C)C,-89.3% (active)
8,O=C(O)C1CCN(c2ccc([N+](=O)[O-])cc2[N+](=O)[O-])CC1,-34.9% (active)
9,O=c1oc(-c2ccco2)nc2sc3c(c12)CCCCC3,-12.2%
10,CCOc1cc(NC(=O)Nc2ccccc2)c(OCC)cc1NC(=O)CC,0.545%
11,Cc1cccc(NC(=O)CSc2nnc(CNC(=O)c3cccc(C)c3)n2-c2ccccc2)c1,-12.8%
12,CCOc1ccc(OCC)c(Nc2nc3ccccc3n3nnnc23)c1,1.86%
13,Cc1c(C(=O)NC(C)C2CC3CCC2C3)cccc1[N+](=O)[O-] (centres undefined),18.8%
14,CCn1c(CNC(=O)C23CC4CC(CC(C4)C2)C3)nnc1SCC(=O)Nc1ccc(OC)cc1,17.4%
15,CCOC(=O)C1CCCN(C(=O)c2cncc(Br)c2)C1 (centres undefined),-9.23%
16,CCOC(=O)N1CCc2c(sc3c2C(=O)NC(c2ccccc2F)N3)C1 (centres undefined),4.82%
17,FC(F)(F)c1cc(Nc2nc3ccccc3c3nncn23)ccc1Cl,-0.606%
18,Cc1cc(NC(=O)Nc2ccc(Cl)cc2)n(-c2ccccc2)n1,-15.2%
19,COc1ccc(-c2cn3c(n2)sc2cc(C(=O)Nc4ccccc4F)ccc23)cc1,-2.21%
20,Cc1cc(NC(=O)CC(C)C)cc(-c2nc3ncccc3o2)c1O,13.5%
21,CC(C)Sc1oc(-c2cccs2)nc1S(=O)(=O)c1ccc(Cl)cc1,14.3%
22,COc1cc(OC)c(OC)cc1/C=C/c1nc2cc3ccccc3cc2c(=O)n1-c1ccc(F)c(Cl)c1,-0.661%
23,CCC(=O)OCc1c(C(F)(F)F)nn(C)c1Oc1cccc(C(F)(F)F)c1,-39.6% (active)

row,Structure (SMILES),"activity change, negative = inhibition"
1,COc1cc(NC(=O)Cn2c(=O)n(Cc3ccco3)c(=O)c3oc4ccccc4c32)cc(OC)c1,8.05%
2,CC(C)NC(=O)NC(=O)CSc1nnc(-c2ccccc2F)n1N,2.73%
3,Cc1cccc(N2CCN(C(=O)c3ccc4c(c3)CCN4S(=O)(=O)c3ccccc3)CC2)c1C,-15.6%
4,COc1ccc(C(=O)C2CCCN(C(=O)c3cnsn3)C2)c(C)c1 (centres undefined),22.1%
5,O=C(OCc1cc(=O)n2nc(C3CC3)sc2n1)c1ccccc1Cl,-4.47%
6,CC1=NN(C(=O)CCc2ccccc2O)C(O)(C(F)(F)F)C1 (centres undefined),12.3%
7,COC(=O)c1scc(-c2ccccc2)c1S(=O)(=O)Nc1ccccc1,-7.67%
8,COc1cc(NC(=O)CN2CCN(S(=O)(=O)c3ccc(Br)cc3)CC2)cc(OC)c1,-5.38%
9,C=C(Cl)COC(=O)C1C2C=CC(C2)C1C(=O)O (centres undefined),6.01%
10,Cc1ccc(C(C)NC(=O)Cn2nc(C)c([N+](=O)[O-])c2C)cc1 (centres undefined),-12%
11,COc1ccc(C(=O)NC2CC(C)(C)NC(C)(C)C2)cc1OC,-30.4% (active)
12,COc1cc(OC)c(NC(=O)c2cnc(N3CCCC3)nc2C)cc1Cl,-35.8% (active)
13,NC(=O)C1(C(N)=O)OC1c1ccc(Cl)cc1Cl (centres undefined),-18.1%
14,CC(Nc1nc(N2CCCC2)nc2ccccc12)c1ccccc1 (centres undefined),-25.4%
15,O=C1CCc2cc(S(=O)(=O)Nc3ccc(C(F)(F)F)cc3)cc3c2N1CC3,-8.34%
16,COc1cccc(CNc2nccn(-c3ccc(OC)c(OC)c3)c2=O)c1,6.9%
17,CCc1ccc(C2C(C(=O)Nc3ccccc3)=C(C)Nc3c(C(=O)Nc4ccc(C)cc4)cnn32)cc1 (centres undefined),-24.1%
18,COc1ccc(CNc2cc(C)cc(C)c2)cc1OC,-45.1% (active)
19,COC(=O)c1ccc(Oc2nc(NC(C)C)nc(SC)n2)cc1,-9.38%
20,FC(F)(F)Oc1ccc(NC(=S)NCc2ccccc2)cc1,-19.3%
21,O=C(CC(=O)Nc1ccc(Cl)c(Cl)c1)N/N=C/c1ccc(O)cc1,-37.9% (active)
22,CCOC(=O)c1c(C)[nH]c(C)c1S(=O)(=O)NCC(=O)NCc1cccc(C)c1,13.9%
23,Cc1cc(C(=O)NC2CCN(Cc3ccccc3)CC2)n[nH]1,-5.73%

row,Structure (SMILES),"activity change, negative = inhibition"
1,CC(C)C[C@@H](NC(=O)[C@H]1CCCN1C(=O)Cc1ccccc1)C(N)=O (PhAc-[dP]-[dL]-NH2),30%
2,CN1CCN(c2ccc(S(=O)(=O)Nc3ccccc3)cc2[N+](=O)[O-])CC1,-46.5% (active)
3,CCc1cc2c(cc(C(=O)OC)n2Cc2nc(-c3ccc(C)cc3)oc2C)s1,10.2%
4,O=S(=O)(NCC1CC1)c1ccc(F)c(Cl)c1,-3.94%
5,CC(Nc1nc(N2CCOCC2)nc2ccccc12)c1ccccc1 (centres undefined),-48.3% (active)
6,CCOc1ccc(NC(=O)Cn2cc(C(=O)c3ccc(C)cc3)c(=O)c3cc4c(cc32)OCCO4)cc1,4.79%
7,COc1cccc2c1cc1c(=O)n(CC(=O)N3CCN(c4ccccc4)CC3)nc(C)n12,-3.55%
8,COc1cccc(C2C(C(=O)Nc3ccc(C)cc3C)=C(C)Nc3c(C(=O)Nc4ccccc4)cnn32)c1 (centres undefined),0.0774%
9,Cc1ccc(S(=O)(=O)N2CCCc3cc(NS(=O)(=O)c4cc(C)ccc4C)ccc32)cc1,-3.71%
10,O=C(COc1ccc(Cl)cc1[N+](=O)[O-])N1CCCCC1,15.9%
11,CCc1cccc(NC(=O)c2cnc(N3CCOCC3)c3ccccc23)c1,-4.31%
12,CCOc1ccc(NC(=O)CSc2c3c(nc4ccccc24)CCCC3)cc1,-2.6%
13,N#Cc1nc(Nc2cccc(Cl)c2)nc(NC2CCCC2)n1,-6.69%
14,Cc1ccc(CCNC(=O)Cn2c(-c3cccs3)cc3cc(F)ccc32)cc1,-40.1% (active)
15,O=C1CN(C(=O)Nc2ccccc2C(F)(F)F)C(c2ccccc2)c2c(sc3c2CCCC3)N1 (centres undefined),-10.2%
16,CN(c1ccccc1)S(=O)(=O)c1cccc(NC(=O)Cc2c(F)cccc2Cl)c1,-47.4% (active)
17,CCOc1ccc(CNC(=O)CCc2c(C)nn(-c3ccc(N4CCCCC4)nn3)c2C)cc1,-12.9%
18,Cc1ccc(NC(=O)CSc2nc3c([nH]c4ccccc43)c(=O)n2-c2ccccc2)c(C)c1,-35.7% (active)
19,COc1nc(Oc2ccc(=O)n(C)n2)nc(N(C)C)n1,-8.41%
20,COc1ccc(CNC(=O)c2cc3c(-c4ccccc4F)nn(C)c3s2)c(OC)c1,8.78%
21,Cc1ccc(S(=O)(=O)N2CC(=O)Nc3ccccc32)cc1C,7.51%
22,CN(c1ccc(O)cc1)c1nc(-c2cccnc2)cs1,1.14%
23,CCOC(=O)c1c(C)[nH]c(C)c1S(=O)(=O)N(C)CC(=O)N1CCN(c2ccccc2)CC1,1.35%

row,Structure (SMILES),"activity change, negative = inhibition"
1,c1ccc2c(c1)OCC(CNc1ncnc3nc[nH]c13)O2 (centres undefined),-86.7% (active)
2,COc1ccc(C(=O)Nc2nonc2-c2ccc(OC)c(OC)c2)cc1Cl,0.206%
3,CCCCOc1ccc(C(=O)Nc2cccc(-c3nc4ccccc4o3)c2C)cc1,-0.438%
4,COCCNC(=O)c1ccc2c(c1)N(Cc1cccc(Cl)c1)C(=O)c1ccccc1S2(=O)=O,5.66%
5,O=C1C=C(c2ccc(Cl)cc2)C(=O)N1Nc1ccccc1,-47.7% (active)
6,Cc1oc(C)c2c(=O)cc(-c3ccc4c(c3)OCO4)cc(OC(=O)c3ccc(Cl)cc3)c12,-1.78%
7,COc1cc(C(=O)NCc2ccc3c(c2)cc(C)n3C)cc(OC)c1OC,-1.99%
8,CC(C)C[C@H](NC(=O)C1CCC(CNC(=O)[C@@H]2CCCN2C(=O)OC(C)(C)C)CC1)C(=O)O (some centres undefined),-1.98%
9,Cc1c(C)n(Cc2ccc(Cl)cc2)c2ccc(C(=O)NCCc3ccc(S(N)(=O)=O)cc3)cc12,-36.4% (active)
10,O=C(Cc1c[nH]c2ccccc12)OCCOC(=O)Cc1c[nH]c2ccccc12,-32.2% (active)
11,COc1ccc(S(=O)(=O)Nc2cc3c(C(=O)OC(C)C)c(C)oc3c3ccccc23)cc1,-3.34%
12,CCOC(=O)c1c(C)[nH]c(CCC(=O)NCCCN2CCN(c3cc(C)ccc3C)CC2)c1C,-11.7%
13,Cc1cccc(N2CCN(C(=O)CCS(=O)(=O)c3ccc4c(c3)NC(=O)C(C)S4)CC2)c1C (centres undefined),-41.4% (active)
14,Cc1ccc2c(=O)cc(C(=O)Nc3sc4c(c3C(=O)NCc3cccnc3)CCCC4)oc2c1,-10.7%
15,COc1ccc(Cl)cc1NC(=O)CCC(=O)c1ccc(C)cc1,0.782%
16,COc1ccc(CCNC(=O)CN2CCC(n3nnc4cc(F)ccc43)CC2)cc1OC,-3.98%
17,COc1ccc(N2CCN(C(=O)CCSCc3ccccc3F)CC2)cc1,-20.6%
18,CN1CCN(S(=O)(=O)c2ccc(N3CCN(c4ccccc4O)CC3)c([N+](=O)[O-])c2)CC1,7.38%
19,CCn1cc(C(=O)N(C)Cc2ccccc2)c(=O)c2cc(S(=O)(=O)N3CCCCCC3)ccc21,-14.7%
20,CCOC(=O)c1c(-c2ccc(OC)cc2)oc2ccc(OCc3ccc(C(=O)OC)cc3)cc12,4.56%
